In the library only some 0.92% were active in any assay of this set; here they are far more common.
BLM helicase inh = inhibitors of human Bloom syndrome helicase BLM; P54132; recombinant BLM DNA unwinding, fluorescence dequenching; Potency, µM (doses to about 56.1 µM), without a hit: at the highest dose activity change, negative = inhibition, actives largely listed as inhibitors; 350,000 tested, 0.2% active; AID 2528;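 further: plate controls were vehicle for no effect and no enzyme for full effect; nearly all actives have a fitted effect of over 35% in size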
Target sequence (P54132 whole entry, looked up): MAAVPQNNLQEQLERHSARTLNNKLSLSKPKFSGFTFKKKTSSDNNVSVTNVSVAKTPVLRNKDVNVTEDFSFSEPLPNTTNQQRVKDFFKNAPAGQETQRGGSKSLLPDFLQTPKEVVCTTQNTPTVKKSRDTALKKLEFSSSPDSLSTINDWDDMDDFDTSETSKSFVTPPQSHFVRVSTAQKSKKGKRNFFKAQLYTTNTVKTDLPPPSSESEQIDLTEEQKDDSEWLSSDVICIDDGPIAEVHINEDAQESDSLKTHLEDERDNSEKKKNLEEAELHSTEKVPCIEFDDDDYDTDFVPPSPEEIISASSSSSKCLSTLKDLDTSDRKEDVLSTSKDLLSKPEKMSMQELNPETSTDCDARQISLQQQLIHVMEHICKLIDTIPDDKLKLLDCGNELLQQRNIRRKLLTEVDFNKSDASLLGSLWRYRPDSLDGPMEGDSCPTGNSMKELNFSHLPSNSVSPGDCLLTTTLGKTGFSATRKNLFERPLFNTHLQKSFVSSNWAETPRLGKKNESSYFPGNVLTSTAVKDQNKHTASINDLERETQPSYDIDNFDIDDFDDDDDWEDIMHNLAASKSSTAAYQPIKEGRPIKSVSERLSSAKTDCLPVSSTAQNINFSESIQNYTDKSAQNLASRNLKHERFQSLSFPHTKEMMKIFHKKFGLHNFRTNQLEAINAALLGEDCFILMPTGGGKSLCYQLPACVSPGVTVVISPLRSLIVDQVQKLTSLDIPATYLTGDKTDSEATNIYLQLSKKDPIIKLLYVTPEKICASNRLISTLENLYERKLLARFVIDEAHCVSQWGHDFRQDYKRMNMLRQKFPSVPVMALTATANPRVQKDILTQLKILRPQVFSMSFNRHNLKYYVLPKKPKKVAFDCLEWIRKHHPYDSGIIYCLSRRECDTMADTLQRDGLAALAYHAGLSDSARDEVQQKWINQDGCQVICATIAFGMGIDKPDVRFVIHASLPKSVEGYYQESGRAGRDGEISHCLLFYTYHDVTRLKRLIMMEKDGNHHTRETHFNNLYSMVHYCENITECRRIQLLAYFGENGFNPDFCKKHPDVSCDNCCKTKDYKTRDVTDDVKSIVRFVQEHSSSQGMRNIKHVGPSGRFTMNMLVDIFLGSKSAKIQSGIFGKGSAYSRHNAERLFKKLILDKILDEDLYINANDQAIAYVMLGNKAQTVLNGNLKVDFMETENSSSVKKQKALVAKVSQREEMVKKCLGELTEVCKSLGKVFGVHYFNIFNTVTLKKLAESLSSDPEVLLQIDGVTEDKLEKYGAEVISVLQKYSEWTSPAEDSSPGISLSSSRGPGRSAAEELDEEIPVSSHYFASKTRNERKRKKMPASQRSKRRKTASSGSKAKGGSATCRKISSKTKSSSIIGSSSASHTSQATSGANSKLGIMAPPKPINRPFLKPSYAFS
RECQ1 inh = RECQ1 (human) helicase inhibition. P46063. RECQ1 DNA unwinding, red fluorescence kinetic read. Potency, µM (doses to about 57.3 µM), inactives show top-dose activity, negative = inhibition, actives largely listed as inhibitors. 240,000 tested, 0.54% active. AID 2549;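 further: plate controls were vehicle for no effect and no enzyme for full effect; nearly all actives have a fitted effect of over 30% in size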
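50 nM RECQ1T1 preincubated 15 min with compound in Tris pH 8.0 buffer with MgCl2, DTT, Tween-20 and 2.5 ug/ml poly(dI-dC); started with 200 nM TAMRA/BHQ-2 forked duplex and 2 mM ATP. Unwinding read as fluorescence (525/598 nm), two reads 2 h apart.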
WRN helicase inh = inhibitors of human WRN helicase; 360,000 tested, 0.46% active; AID 651768; Q14191; Potency, µM (series often up to 114 µM), without a hit: at the highest dose activity change, negative = inhibition, most hits filed as inhibitors; WRN helicase unwinding, fluorescent forked duplex, kinetic; further: nearly all actives have a fitted effect of over 55% in size
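Screening of the MLSMR collection measured strand separation of a quenched forked DNA duplex (100 nM) by 20 nM WRN with 2 mM ATP, all final. Compounds were preincubated with enzyme 15 min at room temperature.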
L3MBTL1 inh = L3MBTL1 (human) inhibition. Potency, µM (top dose mostly 57.1 µM), without a hit: at the highest dose activity, negative = inhibition, hits mostly inhibitors. AID 485360. Q9Y468. AlphaScreen L3MBTL1–H3K9me1 peptide binding. 230,000 tested, 0.66% active; further: nearly all actives have a fitted effect of over 60% in size
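L3MBTL1 50 nM + b-AHA-H3(1-15)K9me1 75 nM, 30 min RT; compound added, 30 min RT; streptavidin donor/Ni-chelate acceptor beads 10 ug/mL each final, 30 min RT dark; AlphaScreen read.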
APE1 inh = APE1 (human) endonuclease inhibition. P27695. recombinant APE1, TAMRA/BHQ-2 abasic DNA cleavage fluorescence. Potency, µM (titrated, usually from 65.8 µM), for the others: at the highest dose activity change, negative = inhibition, usual class: inhibitors. 350,000 tested, 0.35% active. AID 2517;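 further: plate controls were vehicle for no effect and reference inhibitor for full effect; nearly all actives have a fitted effect of over 55% in size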
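Substrate: short duplex with […] THF abasic site, 5'-TAMRA and 3'-BHQ-2, 50 nM final. APE1 at 0.75 nM, preincubated 15 min RT with compound. Fluorescence increase from first to third read measured activity.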
An asterisk follows results filed as active; i = inactive; ? = inconclusive; nt = not tested or not shown; ! = not active in a repeat; [ ] = another dose, or the depositor's remark. The call rests on the fitted dose curve; in most records, active means well fitted curve in the direction sought with a large enough effect; inconclusive means small, poorly fitted or top-dose-only effect, or another doubt; inactive means no such curve, though single readings can be large; an effect the other way counts as inactive or inconclusive. Unless noted, on the % scale 0 is the no-effect control and ±100 the full control effect; potency means the concentration at half of the fitted maximal effect.

SMILES	BLM helicase inh	RECQ1 inh	WRN helicase inh	L3MBTL1 inh	APE1 inh
Oc1cc2c(cc1O)C1c3ccc(O)c(O)c3OCC1(O)C2 (stereo unspecified)	-25.0%	?	28.2µM*	?	14.1µM*!
OC[C@@H]1[C@@H](c2ccccc2)C(c2cccc(Cl)c2)=NN1c1ccccc1	-11.0%[75.6 µM]	31.6µM*	-7.5%	90.2%	-13.2%
O=C(CCCCCCCC(=O)NNC(=O)Nc1ccccc1)NNC(=O)Nc1ccccc1	28.2µM*	-1.9%	-34.0%	-10.3%	5.2%
O=C1c2ccccc2C(=O)C12OC2c1cccc2ccccc12 (stereo unspecified)	17.8µM*	3.3%	-10.4%[57.1 µM]	14.1µM*	-8.1%
CCN(CC(=O)Nc1c(C(=O)OC)[nH]c2ccccc12)c1ccc2c(c1)OCO2	6.2%	0.1%	-13.7%	25.1µM*	-1.1%
Cc1ccc(C(=O)Nc2ccccc2C(=O)NC(Cc2ccccc2)C(=O)O)cc1 (stereo unspecified)	-3.7%	i	7.2%[57.1 µM]	11.2%	11.5%
CC(C)=CCc1c(O)cc(O)c2c1O[C@H](c1ccccc1)CC2=O	-5.9%	-5.6%	nt	nt	-4.5%
CC(C)C[C@H](NC(=O)[C@H](CC(C)C)NC(=O)[C@H](Cc1ccc(O)cc1)NC(=O)CNC(=O)[C@H](C)NC(=O)[C@H](CO)NC(=O)[C@H](CC(N)=O)NC(=O)[C@H](CC(C)C)NC(=O)[C@@H](NC(=O)[C@H](Cc1c[nH]c2ccccc12)NC(=O)CN)[C@@H](C)O)C(=O)NCC(=O)N1CCC[C@H]1C(=O)N1CCC[C@H]1C(=O)N1CCC[C@H]1C(=O)NCC(=O)N[C@@H](Cc1ccccc1)C(=O)N[C@@H](CO)C(=O)N1CCC[C@H]1C(=O)N[C@@H](Cc1ccccc1)C(=O)N[C@@H](CCCNC(=N)N)C(N)=O	-2.0%	-3.9%	nt	nt	-1.4%
CN(C)c1ccc(C=c2c3cc([N+](=O)[O-])ccc3n3c2cc(-c2ccccc2)[n+]3C)cc1	nt	nt	35.5µM*	nt	nt
NCC(=O)N[C@@H](CCCN=C(N)N)C(=O)NCC(=O)N[C@@H](CC(=O)O)C(=O)N[C@@H](CC(N)=O)C(=O)N1CC[C@@H](C(=O)O)C1	-10.6%	i	nt	nt	24.4%
COc1ccc(-c2noc(-c3cccnc3N3CCN(c4ccc(OC)cc4)CC3)n2)cc1	-0.2%	nt	nt	nt	nt
O=[N+]([O-])c1ccc2c(c1)S(=O)(=O)C=C2	-15.6%	-18.7%	nt	nt	?
CC(C)C[C@H](NC(=O)CNC(=O)[C@H](C)NC(=O)[C@H](CC(C)C)NC(=O)[C@H](CCCNC(=N)N)NC(=O)[C@H](Cc1cnc[nH]1)NC(=O)[C@@H](NC(=O)[C@@H](N)C(C)C)[C@@H](C)O)C(=O)N[C@@H](CC(C)C)C(=O)N[C@@H](CO)C(=O)N[C@@H](CCCNC(=N)N)C(=O)N[C@@H](CO)C(=O)NCC(=O)NCC(=O)N[C@H](C(=O)N[C@H](C(=O)N[C@@H](CCCCN)C(=O)N[C@@H](CC(N)=O)C(=O)N[C@@H](CC(N)=O)C(=O)N[C@@H](Cc1ccccc1)C(=O)N[C@H](C(=O)N1CCC[C@H]1C(=O)N[C@H](C(=O)N[C@@H](CC(N)=O)C(=O)N[C@H](C(=O)NCC(=O)N[C@@H](CO)C(=O)N[C@@H](CCCCN)C(=O)N[C@@H](C)C(=O)N[C@@H](Cc1ccccc1)C(N)=O)C(C)C)[C@@H](C)O)C(C)C)C(C)C)C(C)C	3.7%	-2.8%	nt	nt	-0.6%
c1ccc(-c2ccc(-c3ccccn3)nn2)nc1	-8.8%	-0.2%	nt	3.55µM*	14.7%
C#CCOCCOCCOCCNc1nc(N2CCN(C(=O)[C@H](C(C)C)n3cc(CCO)nn3)CC2)nc(N2CCN(C(=O)[C@H](Cc3ccc(O)cc3)n3cc(CCO)nn3)CC2)n1	nt	nt	-7.8%	nt	nt
CC(=O)Nc1ccc(S(=O)(=O)Oc2cccc(/C=C3\SC(N)=NC3=O)c2)cc1	-13.4%	-6.1%	79.4µM*	nt	2.6%
COC(=O)NC(CC(C)=O)c1ccc2c(c1)OCO2 (stereo unspecified)	1.2%[12.4 µM]	-9.8%[11.5 µM]	nt	nt	?
C#CCOCCOCCOCCNc1nc(N2CCN(C(=O)[C@H](Cc3ccc(O)cc3)n3cc(CCO)nn3)CC2)nc(N2CCN(C(=O)[C@H](Cc3ccc(O)cc3)n3cc(CCO)nn3)CC2)n1	-15.9%	31.6µM*	nt	1.1%	-9.2%
CN1C(=O)N(C)C2=NNC=NC2(O)C1=O (stereo unspecified)	28.2µM*	-3.4%	nt	nt	13.2%
COC(=O)C1CCN(C(=O)COC(=O)CNS(=O)(=O)c2ccc(SC)c([N+](=O)[O-])c2)CC1	nt	nt	-10.3%[11.6 µM]	-16.5%	11.9µM*
CCC1CCCCC1	0.3%	-14.9%	nt	nt	0.7%
COc1ccccc1NC(C)=O	-2.1%	8.9%	1.8%	-3.2%	3.3%
COc1ccccc1NC(=O)C(=N\O)/C(C)=N/O	-3.3%	-5.7%	-35.6%	1.5%	22.4µM*
COc1cc([C@@H]2c3cc4c(cc3C(O[C@@H]3O[C@@H]5COC(c6cccs6)O[C@H]5[C@H](O)[C@H]3O)C3COC(=O)[C@@H]32)OCO4)cc(OC)c1O (stereo partly specified)	nt	nt	nt	nt	-1.3%
Cc1c(CCC(=O)O)c(=O)oc2c(C)c3occ(-c4ccc(Br)cc4)c3cc12	-25.2%	nt	63.1µM*	nt	?
SMILES	BLM helicase inh	RECQ1 inh	WRN helicase inh	L3MBTL1 inh	APE1 inh
Cc1cc(=O)c2c(O)cc(O)c(C)c2o1	4.7%	i	nt	nt	13.3%
CC(C)(C)n1ncc2c(=O)n(Cc3c(F)ccc(F)c3Cl)cnc21	nt	nt	nt	nt	-2.6%
N#C/C(=C\c1c[nH]c2ccccc12)C(=O)c1ccc(O)c(O)c1	nt	11.2µM*	nt	nt	?
Cc1ccc(/C=C2/CNC/C(=C\c3ccc(C)cc3)C2=O)cc1	-11.0%	-7.1%	nt	nt	0.6%
Cc1ccc(C(=O)CSc2nnc(-c3ccco3)n2C)cc1	3.2%	i	?	6.7%	12.3%
Nc1ccc(N2CCCCC2)cc1N1CCCCC1	-3.1%	7.8%	0.7%	?	-2.2%
COc1cc(/C=C2\SC(=S)N(C(Cc3ccccc3)C(=O)O)C2=O)ccc1O (stereo unspecified)	-20.2%	25.1µM*	50.1µM*	-12.3%	?
COC(=O)C(Cc1ccccc1)NC(=O)C(N)CC(=O)O (stereo unspecified)	2.8%	7.1%	nt	nt	nt
N#Cc1nc(NCCCO)nc(Nc2ccccc2)n1	3.3%	-8.7%	nt	nt	-1.5%
Cc1cc2c(nc1C)CCCCN2C[C@H](C)O/N=C\[C@@H](C)[C@H](OCc1ccccc1)C(C)C	-1.5%[12.4 µM]	i[11.5 µM]	nt	nt	?
Cc1ccc(NC(=O)CN2C(=O)N/C(=C/c3ccccc3OCc3cccc(C(=O)O)c3)C2=O)cc1	?	nt	50.1µM*	nt	18.9µM*
CC(C)=CC[C@@H](O)C1=CC(=O)c2c(O)ccc(O)c2C1=O	nt	10µM*	nt	nt	7.08µM*
CCCCCCCCCCCCCCOc1ccc(C(=O)O)o1	-24.4%	-5.1%	nt	nt	25.1µM*
CN1CCc2ccc3c4c2[C@]1(C)Cc1cccc(c1-4)OCO3	-1.2%	42.6%	nt	nt	?
NC(CCC(=O)NCS(=O)(=O)O)C(=O)O (stereo unspecified)	nt	-9.7%	nt	nt	?
O=c1c2ccccc2sn1-c1ccccc1F	nt	nt	-4.8%	nt	nt
